According to PubChem BioAssay (Tox21):
Inconclusive results are not listed. Calls of active or inactive are those of the source. Calls come from the whole dose curve; as a rule, active = well fitted activation curve with a large enough effect in the repeat runs; inconclusive = weak or mixed curves; inactive = no such curve, though single readings can be large or run the other way.

Target: Nuclear receptor subfamily 1 group I member 2 (Homo sapiens) (UniProt O75469)
Assay: CYP3A4 induction through human pregnane X receptor (PXR) by small molecules, qHTS assay (AID 1346984); note: nearly all actives have a fitted effect of over 40% in size
Conditions: DPX-2 HepG2 PXR, CYP3A4-luciferin luminescence, 24 h; series mostly up to 46.1 µM; activation: at the top concentration
Source text: National Center for Advancing Translational Sciences [NCATS]
NIH Chemical Genomics Center [NCGC]
U.S. Environmental Protection Agency [EPA]
National Institutes of Environmental Health Sciences [NIEHS]
National Toxicology Program [NTP]
The Pregnane X receptor (PXR), a ligand activated nuclear receptor plays a critical role in the regulation of genes involved in drug metabolism and transporters. Activation of PXR is responsible for unwanted adverse drug reactions. PXR binds xenobiotics and when compounds interact with PXR enhances the expression of CYP3A genes. Identifying the compounds with the potential for PXR activation and CYP3A4 induction can be of importance in improving the efficacy of drugs with less toxicity and avoiding drug-drug interactions.
DPX-2 (Puracyp, Inc.) cell lines, used for screening against human PXR activation has HepG2 cells co-transfected with a PXR response element and a luciferase construct containing CYP3A4 promoter. Increase in luciferase activity can be used to identify the compounds that cause the induction of CYP3A4.
DPX-2 cells were dispensed at 2,000 cells per well in 5uL of assay medium into white, solid-bottom 1536-well plates using a Multidrop Combi dispenser (Thermo Scientific). The assay plates were incubated at 37C for 5hr before transferring 23nL of test compounds dissolved in DMSO and positive control via Pintool station (Wako). The assay plates were incubated at 37C for 24hr. After 24hr compound treatment, 1uL of 3uM (final concentration) P450 substrate (P450-Glo CYP3A4 screening system with Luciferin-IPA, Promega) was added by a Flying Reagent Dispenser (FRD, Aurora Discovery). The assay plates were incubated for 3hr at 37C. Then 5ul One-Glo assay reagent (Promega) was added to each plate by an FRD and following 30 min incubation at room temperature, luciferase activity was quantified on a ViewLux plate reader (Perkin Elmer).
% is set by controls: 0 for no effect and ±100 for the full control effect.

| Compound | activation | outcome |
| --- | --- | --- |
| CC(c1cc2ccccc2s1)N(O)C(N)=O (centres undefined) | 9.97% (inactive) |  |
| CC(=O)Nc1cccc(O)c1 | 4.08% (inactive) |  |
| CCCCCC(N)=O | -3.14% (inactive) |  |
| C=CCNC(N)=S | -0.0562% (inactive) |  |
| O=C(O)[C@H](O)[C@@H](O)[C@H](O)[C@H](O)CO |  | inactive |
| O=C(O)c1cc(O)c(O)c(O)c1 | -5.71% (inactive) |  |
| O=c1[nH]c(=O)n([C@H]2C[C@H](O)[C@@H](CO)O2)cc1Br | 3.03% (inactive) |  |
| CC1=CCC2CC1C2(C)C (centres undefined) | 3.45% (inactive) |  |
| CC(=O)OCC(=O)[C@@]12N=C(C)O[C@@H]1C[C@H]1[C@@H]3CCC4=CC(=O)C=C[C@]4(C)[C@H]3[C@@H](O)C[C@@]12C | 3.93% (inactive) |  |
| C#CCN(C)Cc1ccccc1 | -3.01% [at 20.6 µM] (inactive) |  |
| CC(=O)Nc1ccccc1 | -4.04% (inactive) |  |
| O=c1[nH]c(=O)n([C@H]2CCCO2)cc1F | -2.36% (inactive) |  |
| OC[C@H]1O[C@@](CO)(O[C@H]2O[C@H](CO)[C@@H](O)[C@H](O)[C@H]2O)[C@@H](O)[C@@H]1O | -8.68% (inactive) |  |
| OCCOCCOCCO | 5.75% (inactive) |  |
